PAD4 FP inh: PAD4 (human) enzyme inhibition; recombinant PAD4, RCA probe fluorescence polarization; 0.41% of 330,000 active; AID 485272; inhibition, % at 6.36 µM;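 active = percent inhibition above a cutoff equal to the mean of all tested compounds plus 3 SD, cut at about 15% in these data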;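 note: 0% = PAD4 with RCA probe and DMSO and 100% = probe without PAD4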
Target sequence (Q9UM07 whole entry, looked up): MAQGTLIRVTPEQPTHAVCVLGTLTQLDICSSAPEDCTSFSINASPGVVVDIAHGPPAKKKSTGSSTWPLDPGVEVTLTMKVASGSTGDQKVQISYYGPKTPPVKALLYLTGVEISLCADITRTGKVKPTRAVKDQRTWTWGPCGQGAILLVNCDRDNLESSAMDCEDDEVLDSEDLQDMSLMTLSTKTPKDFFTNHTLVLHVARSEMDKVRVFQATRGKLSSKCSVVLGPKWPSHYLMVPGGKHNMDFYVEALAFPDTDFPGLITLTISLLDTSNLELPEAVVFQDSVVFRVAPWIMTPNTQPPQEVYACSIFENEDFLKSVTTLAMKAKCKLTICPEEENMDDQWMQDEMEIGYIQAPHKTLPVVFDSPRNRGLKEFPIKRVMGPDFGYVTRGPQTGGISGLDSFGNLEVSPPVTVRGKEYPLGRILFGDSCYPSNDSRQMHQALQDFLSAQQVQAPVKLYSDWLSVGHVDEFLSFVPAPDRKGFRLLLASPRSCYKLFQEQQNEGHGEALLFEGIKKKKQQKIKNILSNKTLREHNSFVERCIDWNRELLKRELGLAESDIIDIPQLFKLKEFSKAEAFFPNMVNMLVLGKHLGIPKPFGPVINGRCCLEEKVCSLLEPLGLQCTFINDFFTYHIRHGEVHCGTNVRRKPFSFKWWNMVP
Fam108B counter: blocks mouse Fam108B hydrolase in RBBP9 counter-screen. inhibition, % at 9.51 µM. AID 1947. recombinant Fam108B, FP-Rh probe fluorescence polarization. 0.33% of 300,000 active;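 active = inhibition above the screen mean inhibition plus 3 SD, computed separately per campaign, cut at about 18% in these data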;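 note: inhibitors lower polarization as less probe binds the enzyme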
PME-1 primary: blocks human protein phosphatase methylesterase 1 | Q9Y570 | 0.53% of 320,000 active | AID 2130 | recombinant PME-1, FP-Rh probe fluorescence polarization | inhibition, % at 5.9 µM;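 active = inhibition above the campaign mean of all compounds plus 3 SD, cut at about 26% in these data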;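 note: competitive labeling of PME-1 active site by serine hydrolase directed probe; 0% = PME-1 with DMSO and 100% = wells lacking PME-1 enzyme; inhibitors block probe labeling so polarization falls and inhibition rises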
LYPLA2 counter: blocks human lysophospholipase 2, a PME1 counter-screen. 0.38% of 320,000 active. O95372. recombinant LYPLA2, FP-Rh probe fluorescence polarization. inhibition, % at 5.9 µM;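 active = inhibition above the screen-wide mean plus 3 SD, limit set per campaign, cut at about 26% in these data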;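 note: 0% = LYPLA2 with DMSO and 100% = wells lacking LYPLA2 enzyme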
GSTO1 inh: GSTO1 inhibition, counter-screen for RBBP9 inhibitors; inhibition, % at 5.96 µM; P78417; 1.1% of 300,000 active; AID 1974; recombinant GSTO1, activity-based probe fluorescence polarization;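 active = inhibition above the campaign mean inhibition plus 3 SD, cut at about 35% in these data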;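 note: 0% = GSTO1-1 with DMSO and 100% = wells lacking GSTO1-1 enzyme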
LYPLA1 inh: LYPLA1 (human) inhibition in PME1 counter-screen; recombinant LYPLA1, FP-Rh probe fluorescence polarization; inhibition, % at 5.9 µM; 0.16% of 320,000 active; AID 2174;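 active = inhibition above the mean of all tested compounds plus 3 SD, set per campaign, cut at about 14% in these data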;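 note: inhibitors block serine hydrolase probe labeling of LYPLA1 so polarization falls; 0% = enzyme with DMSO and 100% = wells lacking LYPLA1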
Fam108b confirm: confirmation of mouse Fam108b serine hydrolase inhibitors; shares compounds with Fam108B counter; recombinant Fam108b, FP-Rh probe fluorescence polarization; inhibition, % at 9.51 µM; 44% of 930 active; AID 1978;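 active = inhibition above a limit from the primary screen, the mean over all compounds plus 3 SD, cut at about 19% in these data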;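 note: 0% = median of active Fam108b wells and 100% = catalytically dead S170A mutant; inhibitors free the probe so polarization falls as inhibition rises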
Fam108b inh: mouse ABHD17B inhibition; shares compounds with Fam108B counter; recombinant Fam108b, gel-based ABPP, fluorophosphonate probe; inhibition, % at 20 µM; 44% of 260 active; AID 588649; in the data active = inhibition above about 40%
GSTO1 confirm: GSTO1 (human) inhibition, confirmation; shares compounds with GSTO1 inh; inhibition, % at 5.96 µM; 54% of 2,400 active; AID 2176; recombinant GSTO1, probe fluorescence polarization;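 active = inhibition above the primary screen's cutoff, its mean inhibition plus 3 SD, cut at about 35% in these data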;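 note: loss of polarization as inhibitors block binding of rhodamine sulfonate ester activity probe; 0% = GSTO1 with DMSO and 100% = wells lacking GSTO1 enzyme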
LYPLA1 conf: counter-screen for PME1 inhibitors: confirmation of human LYPLA1 inhibitors. shares compounds with LYPLA1 inh. recombinant LYPLA1, FP-Rh probe fluorescence polarization. inhibition, % at 5.9 µM. 69% of 480 active. AID 2233;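 active = mean inhibition across replicates above the hit cutoff set in the primary screen, cut at about 15% in these data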;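 note: loss of FP-Rh probe labeling of LYPLA1 seen as lower polarization; 0% = LYPLA1 with DMSO and 100% = wells lacking LYPLA1 enzyme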
LYPLA2 conf: LYPLA2 (human) inhibition, confirmation counter-screen | shares compounds with LYPLA2 counter | recombinant LYPLA2, FP-Rh probe fluorescence polarization | inhibition, % at 5.9 µM | 72% of 1,100 active;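 active = mean inhibition across replicates above the hit cutoff set in the primary screen, cut at about 26% in these data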;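 note: blocked labeling of the enzyme by serine hydrolase FP-Rh probe lowers polarization; 0% = enzyme with DMSO and 100% = wells lacking LYPLA2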
PAD4 confirm: PAD4 (human) inhibition, confirmed; shares compounds with PAD4 FP inh; recombinant PAD4, RCA probe fluorescence polarization; inhibition, % at 6.36 µM; 28% of 1,200 active;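 active = mean inhibition across replicates above the hit cutoff set by the earlier primary screen, cut at about 15% in these data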;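 note: inhibitors block active-site labeling by the probe so polarization falls; 0% = PAD4 with probe and DMSO and 100% = probe without PAD4 enzyme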
* marks the source's active call; other numbers are inactive results; . = no result shown. Sampled rows, rich in hits. Any-hit rate of the full collection: about 1.8%.

SMILES	PAD4 FP inh	Fam108B counter	PME-1 primary	LYPLA2 counter	GSTO1 inh	LYPLA1 inh	Fam108b confirm	Fam108b inh	GSTO1 confirm	LYPLA1 conf	LYPLA2 conf	others
CC(=O)Nc1c(S(=O)(=O)c2ccccc2)c2nc3ccccc3nc2n1Cc1ccccc1	1	5	1	-4	1	-2	.	.	.	.	.
Cc1nn(-c2ccccc2)c(Cl)c1/C=N/Nc1ccc(S(=O)(=O)Nc2ccccc2C(=O)O)cc1[N+](=O)[O-]	-3	33*	51*	28*	4	1	51*	.	.	.	13
CSc1nsc(/C=C/Nc2ccc(O)cc2C)c1C#N	29*	21*	51*	30*	69*	22*	14	.	.	-7	-7	PAD4 confirm=-2
Cc1ccc(Cl)cc1N1CCN(C(=O)CN(C2CCCCC2)S(C)(=O)=O)CC1	-1	-3	3	-6	-1	-4	.	.	.	.	.
Clc1cccc(Cl)c1CSc1nnc([C@@H]2CCCN2)o1	4	0	-4	8	3	3	.	.	.	.	.
COc1ccc(CCNC(=O)CN(c2ccccc2OC)S(C)(=O)=O)cc1OC	-1	-2	-3	7	-3	2	.	.	.	.	.
CC(=O)Oc1ccc2c(c1)Oc1cc(OC(C)=O)ccc1C21OC(=O)c2ccccc21	99*	107*	121*	119*	72*	106*	145*	0	84*	98*	121*	PAD4 confirm=128*
CC(C)CN(Cc1cc(=O)oc2cc(-c3ccccc3)c(O)cc12)CC(C)C	2	42*	-2	-33	-32	-25	19*	.	.	.	.
COc1cccc2c1C(=O)c1c(O)c3c(c(O)c1C2=O)C[C@@](O)(C(=O)CO)C[C@@H]3O[C@H]1C[C@H](N)[C@@H](O)[C@H](C)O1	56*	36*	46*	41*	44*	57*	35*	35	33	56*	.	PAD4 confirm=64*
CC(=O)[C@]1(O)Cc2c(O)c3c(c(O)c2[C@@H](O[C@H]2C[C@H](N)[C@H](O)[C@H](C)O2)C1)C(=O)c1ccccc1C3=O	84*	71*	72*	74*	67*	77*	73*	20	59*	78*	.	PAD4 confirm=89*
Nc1nc(-c2cccs2)cs1	19*	-2	1	-1	67*	-1	.	.	13	.	.	PAD4 confirm=5
CC(=O)c1cccc(NC(=O)N2C3CCC2CC(NC(=O)Nc2ccccc2)C3)c1 (centres undefined)	6	-3	-9	4	-3	3	.	.	.	.	.
CCOc1ccc(OCC)c(S(=O)(=O)NCc2ccccn2)c1	7	3	-6	0	2	-1	.	.	.	.	.
Cc1cc(C)c(S(=O)(=O)/N=C2\C=C(Nc3ccc(C(=O)O)cc3)C(=O)c3ccccc32)c(C)c1	53*	40*	15	11	85*	-5	59*	0	89*	.	.	PAD4 confirm=40*
Cn1c(=O)c(NCCc2ccccc2)c2c3c(cccc31)C(=O)c1ccccc1-2	151*	156*	191*	174*	156*	148*	178*	0	118*	130*	170*
CN(C)c1ccc(C=Nc2ccc(N(C)C)cc2)cc1	32*	6	9	-1	78*	-5	.	.	6	.	.	PAD4 confirm=-4
O=c1c(O)c(-c2cc(O)c(O)c(O)c2)oc2cc(O)cc(O)c12	-6	31*	19	-22	79*	-31	-27	.	48*	.	.
O=C(O)/C=C/C(=O)OC1CC2CCC1C2 (centres undefined)	3	2	-6	9	2	2	.	.	.	.	.
CCN(CC)C(=O)CSc1nc(N)c(C#N)c(-c2cccs2)c1C#N	-2	-3	-1	2	-42	-1	.	.	.	.	.
Cn1c(/C=C/c2ccc(Br)cc2)c([N+](=O)[O-])c(=O)n(C)c1=O	4	0	-5	9	1	2	.	.	.	.	.
COc1cccc(CNC(=O)CCNS(=O)(=O)c2ccc3[nH]c(=O)oc3c2)c1	-1	-3	2	0	7	0	.	.	.	.	.
O=C(O)CCNc1ccc(NCCC(=O)O)c2c1C(=O)c1ccccc1C2=O	22*	36*	27*	24	18	9	26*	.	.	.	.	PAD4 confirm=11
CC1CCN(C(=O)Nc2ccc3nsnc3c2)CC1	1	2	2	0	4	0	.	.	.	.	.
O=C1c2ccccc2-c2onc3ccc(NCc4ccco4)c1c23	89*	107*	120*	118*	100*	98*	135*	30	53*	100*	121*
CCn1c(CSc2nnc3ccccn23)nc2cc(C(=O)O)ccc21	47*	50*	41*	43*	29	39*	55*	0	.	52*	51*	PAD4 confirm=77*
SMILES	PAD4 FP inh	Fam108B counter	PME-1 primary	LYPLA2 counter	GSTO1 inh	LYPLA1 inh	Fam108b confirm	Fam108b inh	GSTO1 confirm	LYPLA1 conf	LYPLA2 conf	others
CCc1ccc(OCC(=O)N/N=C2\CC(=O)c3ccccc32)cc1	25*	2	2	-1	61*	-5	.	.	25	.	.	PAD4 confirm=-8
CN=C1CC(C)(C)CC(=O)/C1=C(/O)CCCN1C(=O)c2ccccc2C1=O	1	-8	4	-3	1	-2	.	.	.	.	.
CCc1ccc(S(=O)(=O)/N=C2\C=C(Nc3cccc(C(=O)O)c3)C(=O)c3ccccc32)cc1	71*	57*	29*	15	98*	10	78*	40*	92*	.	.	PAD4 confirm=66*
CCn1c(CSc2nnc(-c3cccnc3)n2-c2ccccc2C)nc2cc(C(=O)O)ccc21	53*	69*	76*	80*	69*	77*	90*	0	59*	72*	72*
CNC(=S)N/N=C/c1c(Cl)cccc1Cl	1	-2	-2	1	6	-3	.	.	.	.	.
Cc1ccc(N2C(=O)C3CCC(C)(C2=O)C3(C)C)cc1 (centres undefined)	-1	-1	-2	4	7	1	.	.	.	.	.
O=[N+]([O-])c1cc(Cl)cc(C=NNC(=S)Nc2cc(S(=O)(=O)N3CCOCC3)ccc2Cl)c1O	.	.	.	.	.	.	.	0	.	.	.
Cc1nn(-c2ccccc2)c(Cl)c1C=NNc1ccc(S(=O)(=O)Nc2ccccc2C(=O)O)cc1[N+](=O)[O-]	.	.	.	.	.	.	.	0	.	.	.
